# Test results: PubChem BioAssay (NCATS)
# Results filed as inconclusive are left out. A number with no mark means an inactive call.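 The calls were made as follows: active = compounds whose dose-response curve shows a full or clear partial loss of cell viability, called from curve shape rather than a numeric limit; inconclusive = weak partial curves or an effect only at the top dose; inactive = no dose-dependent loss of viability.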
# Assay: Cell Viability - Hek293 (AID 427);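 also: cells exposed to compound for 40 hours at 37 °C before reading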
# Settings: qHTS
# Source text: NIH Chemical Genomics Center [NCGC]
# NIH Molecular Libraries Screening Centers Network [MLSCN]
# National Institutes of Environmental Health Sciences [NIEHS]
# National Toxicology Program [NTP]
# We have developed a 1536-well cell-based assay for quantitative high throughput screening (qHTS) against a number of cell lines to determine in vitro cytotoxicity of small molecules. This particular assay uses the Hek 293 cell line which is derived from human embryonic kidney cells (transformed with adenovirus).
# NCGC Assay Protocol Summary:
# The CellTiter-Glo luminescent cell viability assay (Promega) is a homogeneous method to measure the number of viable cells in culture. The end point readout of this assay is based on quantitation of intracellular ATP, an indicator of metabolic activity, using the luciferase reaction. Luciferase catalyzes the oxidation of beetle Luciferin to oxyluciferin and light in the presence of ATP. The luminescent signal is proportional to amount of ATP present.
# Using the CellTiter-Glo luminescent cell viability assay, the amount of cellular ATP was measured in the Hek293 cell line with complete culture medium following compound treatment for 40 hours. The assay was performed in opaque white Kalypsys 1536-well plates. In the screen, tamoxifen and doxorubicin were used as positive controls. Library compounds were measured for their ability to cause acute toxicity in the cell line, as reflected by a decrease in intracellular ATP levels, in a concentration-dependent manner. Data were normalized to the controls for basal activity (DMSO only) and 100% inhibition (100 uM tamoxifen). AC50 values were determined from concentration-response data modeled with the standard Hill equation.
# qHTS protocol fo CellTiter Glo Hek 293 cellular assay
# [Step] [Parameter] [Value] [Description]
# 2. Time; 5 hr; 37 °C incubation
# 4. Controls; 23 nL; Tamoxifen 0.34 uM to 100 uM & Doxorubicin 0.02 nM to 100 uM
# 5. Time; 40 hr; 37 °C incubation
# 6. Reagent; 5 uL; CellTiter Glo reagent
# 7. Time; 20 min; Room Temperature
# 8. Detection; Luminescence; Viewlux plate reader
# Keywords: cell viability, cytotoxicity, Hek293 cell line, luminescence, NTPHTS, NTPHTS_NCGC, NIEHS, EPA, DSSTox, MLSMR, MLSCN, NIH Roadmap, qHTS, NCGC
# Potency is read from the fitted curve at half-maximal effect.
row,Compound,Potency
1,Nc1ccc(Oc2ccc(N)cc2)cc1,> 92 µM
2,ClCc1ccccn1,> 92 µM
3,Clc1cccc(Cl)c1,> 92 µM
4,CCBr,> 92 µM
5,O=[N+]([O-])c1ccccc1CCl,> 92 µM
6,N#CCc1ccccc1,> 92 µM
7,C=CC(=O)OCC(C)C,> 92 µM
8,CCOP(=O)(OCC)OCC,> 92 µM
9,OCCOCCO,> 92 µM
10,C=C(Cl)CSC(=S)N(CC)CC,> 92 µM
11,CCC(Cl)[N+](=O)[O-] (stereo not given),> 92 µM
12,O=C(O)c1cc(Cl)ccc1Cl,> 92 µM
13,c1ccc(N=NNc2ccccc2)cc1,> 92 µM
14,Nc1ccc(Cc2ccc(N)cc2)cc1,> 92 µM
15,CCCCC(=O)Cl,> 92 µM
16,Nc1c(Br)cc([N+](=O)[O-])cc1[N+](=O)[O-],> 92 µM
17,Cl/C=C/Cl,> 92 µM
18,CCCCOCC1CO1 (stereo not given),> 92 µM
19,FC(Cl)(Cl)Cl,> 92 µM
20,CN=C=O,> 92 µM

row,Compound,Potency
1,CCOC(=O)CBr,> 92 µM
2,Oc1cc(Cl)ccc1Cl,> 92 µM
3,CC(C)C#N,> 92 µM
4,Nc1ccc([N+](=O)[O-])cc1[N+](=O)[O-],> 92 µM
5,N#CCCC#N,> 92 µM
6,CCNCC,> 92 µM
7,CN(C)C(=O)Nc1cccc(C(F)(F)F)c1,> 92 µM
8,CC(C)(C)OOC(=O)c1ccccc1,> 92 µM
9,Cc1cc(Cl)ccc1O,> 92 µM
10,Nc1cc(Cl)cc(Cl)c1,> 92 µM
11,CCCCCc1cc(O)cc(O)c1,> 92 µM
12,CC(Cl)CCl (stereo not given),> 92 µM
13,ClCCCCl,> 92 µM
14,[O-][Cl+2]([O-])O,> 92 µM
15,CC(C)CC(C)N (stereo not given),> 92 µM
16,c1ccc(NNc2ccccc2)cc1,> 92 µM
17,O=[N+]([O-])c1ccccc1O,> 92 µM
18,Cc1cccc(C)c1N,> 92 µM
19,C=COC(C)=O,> 92 µM
20,Cc1ccc(N)cc1C,> 92 µM
